# Assay results as given in PubChem BioAssay (NCATS).
# Several values for one entry are separate records, joined by “and”; a condition that tells them apart may be missing. Equal entries are not always repeated. Records with an inconclusive call do not appear. More than one record can exist for a structure, and the calls need not agree. Activity calls are given as the source filed them. Unless noted, the call rests on the fitted dose curve; in most records, active means well fitted curve in the direction sought with a large enough effect; inconclusive means small, poorly fitted or top-dose-only effect, or another doubt; inactive means no such curve, though single readings can be large; an effect the other way counts as inactive or inconclusive.
# Columns and labels:
# [1] = biological target: Cytochrome P450 2C9 (Homo sapiens) (UniProt P11712); assay: Cytochrome P450 family 2 subfamily C member 9 (CYP2C9) small molecule antagonists: luciferase biochemical (cell-free) qHTS assay (AID 1645842; active means well fitted curve in the direction sought with a large enough effect in the repeat runs; an effect the other way counts as inactive or inconclusive; further: nearly all actives have a fitted effect of over 55% in size; further: potency means the concentration at half of the fitted maximal effect; on activity change, negative = inhibition: on the % scale 0 is the no-effect control and ±100 the full control effect)
# Sequence of Cytochrome P450 2C9 (Homo sapiens) (P11712 whole entry, looked up): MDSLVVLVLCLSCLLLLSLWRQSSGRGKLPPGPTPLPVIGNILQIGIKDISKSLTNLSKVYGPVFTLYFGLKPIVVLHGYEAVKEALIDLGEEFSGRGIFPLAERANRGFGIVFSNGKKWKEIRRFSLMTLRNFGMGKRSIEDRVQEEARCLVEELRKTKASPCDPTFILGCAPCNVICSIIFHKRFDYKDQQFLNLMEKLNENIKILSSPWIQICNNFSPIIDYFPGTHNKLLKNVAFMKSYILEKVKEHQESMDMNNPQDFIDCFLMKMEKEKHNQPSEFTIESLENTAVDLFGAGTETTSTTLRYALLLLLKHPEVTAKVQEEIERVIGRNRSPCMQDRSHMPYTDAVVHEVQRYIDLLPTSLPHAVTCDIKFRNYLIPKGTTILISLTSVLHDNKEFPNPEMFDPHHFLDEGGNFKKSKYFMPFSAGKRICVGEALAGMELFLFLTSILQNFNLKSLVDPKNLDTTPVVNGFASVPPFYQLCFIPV
# In short: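 Luminescence, after 20 min with luciferin detection reagent, reflected CYP2C9 turnover during a 1 h NADPH-driven reaction at 37C. Enzyme-substrate mix contained 0.4% bovine serum albumin and was preincubated with compound 10 min at room temperature.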
# [2] = Primary qHTS for inhibitors of nuclear receptor binding SET domain protein 2 (NSD2) in an isogenic RCH-ACV NSD2 p.E1099K mutant (9B) (AID 1645876); further: nearly all actives have a fitted effect of over 70% in size; further: potency means the concentration at half of the fitted maximal effect; on activity change, negative = viability loss: on the % scale 0 is the no-effect control and ±100 the full control effect
# [3] = Primary qHTS for inhibitors of nuclear receptor binding SET domain protein 2 (NSD2) in an RCH-ACV wild type WT cells (2C) (AID 1645877); further: nearly all actives have a fitted effect of over 70% in size; further: potency means the concentration at half of the fitted maximal effect; on activity change, negative = cell killing: on the % scale 0 is the no-effect control and ±100 the full control effect
# Papain (Carica papaya) = Papain (Carica papaya) (UniProt P00784); assay: Primary qHTS assay for inhibitors of the protease papain (AID 1645873);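 further: papain turnover of Z-FR-AMC read as the AMC fluorescence gain over 10 min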; further: potency means the concentration at half of the fitted maximal effect; on activity change, negative = inhibition: on the % scale 0 is the no-effect control and ±100 the full control effect
# Sequence of Papain (Carica papaya) (P00784 whole entry, looked up): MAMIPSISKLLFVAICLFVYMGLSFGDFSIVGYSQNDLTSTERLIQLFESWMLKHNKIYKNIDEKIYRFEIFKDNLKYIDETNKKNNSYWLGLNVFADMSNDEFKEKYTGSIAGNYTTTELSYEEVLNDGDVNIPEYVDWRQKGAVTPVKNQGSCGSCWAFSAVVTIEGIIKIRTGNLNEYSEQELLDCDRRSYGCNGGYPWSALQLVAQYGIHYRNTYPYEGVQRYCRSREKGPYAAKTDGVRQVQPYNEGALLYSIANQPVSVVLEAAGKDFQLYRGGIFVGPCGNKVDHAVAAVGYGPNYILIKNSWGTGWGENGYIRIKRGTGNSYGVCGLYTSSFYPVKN
# [4] = biological target: N-terminal Xaa-Pro-Lys N-methyltransferase 1 (Homo sapiens) (UniProt Q9BV86); assay: Confirmatory qHTS for Inhibitors of N-terminal methyltransferase 1 (NTMT1): MTaseGlo Assay (AID 1645874); further: potency means the concentration at half of the fitted maximal effect; nearly all actives have a fitted effect of over 65% in size
# Sequence of N-terminal Xaa-Pro-Lys N-methyltransferase 1 (Homo sapiens) (Q9BV86 whole entry, looked up): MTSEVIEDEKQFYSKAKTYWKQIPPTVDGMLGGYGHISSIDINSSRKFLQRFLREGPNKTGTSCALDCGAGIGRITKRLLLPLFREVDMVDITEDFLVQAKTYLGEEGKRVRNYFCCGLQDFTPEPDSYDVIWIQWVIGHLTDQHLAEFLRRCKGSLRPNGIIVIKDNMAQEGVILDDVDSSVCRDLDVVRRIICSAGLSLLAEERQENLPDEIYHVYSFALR
# In short: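 Luminescent MTase-Glo read-out of SAH. 125 nM NTMT1, 100 uM SAM, 1 uM SPKRIA substrate, 30 min RT reaction after 15 min compound preincubation. Normalized to no-enzyme and DMSO controls; Hill fit.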
# [5] = biological target: Catechol O-methyltransferase (Homo sapiens) (UniProt P21964); assay: Confirmatory Screen for Target Class Profiling of Small Molecule Inhibitors of Methyltransferases (AID 1745852; calls by dose curve); details: MTase-Glo luminescence, SAH detection, recombinant enzyme; measured here: COMT max response; stronger effect = lower value
# Sequence of Catechol O-methyltransferase (Homo sapiens) (P21964 whole entry, looked up): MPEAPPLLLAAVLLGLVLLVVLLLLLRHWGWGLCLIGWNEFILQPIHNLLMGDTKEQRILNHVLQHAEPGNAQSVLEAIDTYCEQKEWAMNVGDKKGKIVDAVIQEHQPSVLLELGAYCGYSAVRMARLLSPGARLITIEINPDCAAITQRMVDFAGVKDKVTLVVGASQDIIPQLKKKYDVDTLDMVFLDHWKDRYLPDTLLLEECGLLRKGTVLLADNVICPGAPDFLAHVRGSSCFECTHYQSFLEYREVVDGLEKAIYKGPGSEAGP
# [6] = biological target: Guanidinoacetate N-methyltransferase (Homo sapiens) (UniProt Q14353); assay: as above; details: MTase-Glo luminescence, SAH detection, recombinant enzyme; activity change, negative = inhibition: at 57.3 µM (top of the series) unless noted
# [7] = biological target: Nicotinamide N-methyltransferase (Homo sapiens) (UniProt P40261); assay: as above; details: MTase-Glo luminescence, SAH detection, recombinant enzyme; measured here: NNMT max response; stronger effect = lower value
# Sequence of Nicotinamide N-methyltransferase (Homo sapiens) (P40261 whole entry, looked up): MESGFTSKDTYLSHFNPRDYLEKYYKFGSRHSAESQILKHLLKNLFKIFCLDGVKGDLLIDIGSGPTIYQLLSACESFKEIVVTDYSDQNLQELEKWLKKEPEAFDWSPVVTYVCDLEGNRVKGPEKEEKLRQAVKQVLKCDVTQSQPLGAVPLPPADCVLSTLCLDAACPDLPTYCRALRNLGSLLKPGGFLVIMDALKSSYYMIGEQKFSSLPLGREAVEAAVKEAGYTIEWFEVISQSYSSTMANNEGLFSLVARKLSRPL
# [8] = biological target: Phenylethanolamine N-methyltransferase (Homo sapiens) (UniProt P11086); assay: as above; details: MTase-Glo luminescence, SAH detection, recombinant enzyme; measured here: PNMT max response; stronger effect = lower value
# Sequence of Phenylethanolamine N-methyltransferase (Homo sapiens) (P11086 whole entry, looked up): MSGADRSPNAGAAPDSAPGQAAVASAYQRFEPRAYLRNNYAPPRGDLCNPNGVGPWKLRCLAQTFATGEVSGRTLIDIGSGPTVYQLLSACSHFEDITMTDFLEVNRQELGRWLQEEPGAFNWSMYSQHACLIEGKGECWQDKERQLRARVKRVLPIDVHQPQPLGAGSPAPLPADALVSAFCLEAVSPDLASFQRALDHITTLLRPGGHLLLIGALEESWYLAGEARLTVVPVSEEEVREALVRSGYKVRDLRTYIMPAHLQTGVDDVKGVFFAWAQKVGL
# [9] = biological target: Rap guanine nucleotide exchange factor 3 (Homo sapiens) (UniProt O95398); assay: Confirmatory qHTS for antagonist of cAMP-regulated guanine nucleotide exchange factor 3 (EPAC1) (AID 1645880);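 further: plate controls were DMSO only for no effect and full effect of the ATA control for full effect; nearly all actives have a fitted effect of over 55% in size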
# Sequence of Rap guanine nucleotide exchange factor 3 (Homo sapiens) (O95398 whole entry, looked up): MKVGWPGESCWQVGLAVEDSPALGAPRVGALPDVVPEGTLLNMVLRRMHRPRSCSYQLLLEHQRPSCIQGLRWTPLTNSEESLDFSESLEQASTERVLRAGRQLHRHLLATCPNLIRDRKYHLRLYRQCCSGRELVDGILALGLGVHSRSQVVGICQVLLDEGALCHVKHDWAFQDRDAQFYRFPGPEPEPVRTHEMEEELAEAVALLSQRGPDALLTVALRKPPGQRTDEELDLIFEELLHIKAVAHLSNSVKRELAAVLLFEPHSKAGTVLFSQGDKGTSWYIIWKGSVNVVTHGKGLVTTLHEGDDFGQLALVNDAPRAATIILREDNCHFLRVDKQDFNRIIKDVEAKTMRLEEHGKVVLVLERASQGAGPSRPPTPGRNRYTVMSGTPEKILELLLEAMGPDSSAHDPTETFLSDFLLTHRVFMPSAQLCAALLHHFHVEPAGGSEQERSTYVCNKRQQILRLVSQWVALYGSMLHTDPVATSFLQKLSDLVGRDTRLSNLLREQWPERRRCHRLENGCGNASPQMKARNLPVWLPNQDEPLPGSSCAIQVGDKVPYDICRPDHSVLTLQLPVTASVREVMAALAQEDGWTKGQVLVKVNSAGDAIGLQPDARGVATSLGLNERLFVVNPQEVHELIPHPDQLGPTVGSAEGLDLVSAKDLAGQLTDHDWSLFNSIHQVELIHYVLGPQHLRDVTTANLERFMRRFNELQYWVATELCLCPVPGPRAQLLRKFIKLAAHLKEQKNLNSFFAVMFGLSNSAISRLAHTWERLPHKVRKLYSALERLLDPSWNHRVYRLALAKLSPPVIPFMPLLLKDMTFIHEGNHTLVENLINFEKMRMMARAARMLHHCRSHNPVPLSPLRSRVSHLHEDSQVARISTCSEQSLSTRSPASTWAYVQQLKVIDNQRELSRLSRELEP
# In short: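 Nucleotide exchange uses 100 nM EPAC1, 250 nM RAP1B-BODIPY-GDP and 50 uM GDP, with compounds in a concentration-titration series. After 5 min at room temperature, fluorescence (480 nm ex/540 nm em) is read every 5 min for 30 min. Data are normalized to control ATA and DMSO.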
# [10] = biological target: Rap guanine nucleotide exchange factor 3 (Homo sapiens) (UniProt O95398); assay: Confirmatory qHTS for agonist of cAMP-regulated guanine nucleotide exchange factor 3 (EPAC1) (AID 1645881);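 further: EPAC1 catalysed release of BODIPY-GDP from Rap1B seen as fluorescence loss; 100% = effect of cAMP agonist control; nearly all actives have a fitted effect of over 75% in size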
compound,measurement,setting,value
COc1ccccc1-c1cccc(-c2c(O)c3cc(C#N)c(Cl)cc3[nH]c2=O)c1,Potency,[1],35.5 µM (active)
same,Potency,[2],inactive
same,Potency,[3],inactive
C[C@H](NC(=O)Cc1cc(F)cc(F)c1)C(=O)N[C@@H]1C(=O)N(C)c2ccccc2-c2ccccc21,Potency,[2],inactive
O=NN(CCCl)C(=O)NCCCl,Potency,Papain (Carica papaya),inactive
same,Potency,[2],inactive
same,Potency,[3],inactive
Nc1ncnc2nc(-c3ccc(N4CCOCC4)nc3)cc(-c3cccc(Br)c3)c12,Potency,[4],0.515 µM (active)
same,Potency,[3],20.9 µM (active)
NS(=O)(=O)c1cc2c(cc1Cl)NC=NS2(=O)=O,Potency,Papain (Carica papaya),inactive
same,Potency,[2],inactive
same,Potency,[3],inactive
CC[C@H](Nc1ncnc2nc[nH]c12)c1nc2cccc(F)c2c(=O)n1-c1ccccc1,Potency,[2],164 nM (active) and 833 nM (active)
same,"activity change, negative = viability loss",[2],-6.84% [at 9.23 µM] (inactive)
same,Potency,[3],231 nM (active) and 1.18 µM (active)
same,"activity change, negative = cell killing",[3],-1.09% [at 9.23 µM] (inactive)
Oc1cccc(-c2nc(N3CCOCC3)c3oc4ncccc4c3n2)c1,Potency,[2],0.118 µM (active)
same,Potency,[3],0.166 µM (active)
COc1cc(Nc2ncc3c(n2)-c2ccc(Cl)cc2C(c2c(F)cccc2OC)=NC3)ccc1C(=O)O,Potency,[1],inactive
same,Potency,[2],115 nM (active) and 20.5 nM (active) and 66.1 nM (active)
same,Potency,[3],91.6 nM (active) and 29 nM (active) and 37.2 nM (active)
same,activity,[5],0.763%
same,"activity change, negative = inhibition",[6],2.21%
same,activity,[7],-15.5%
same,activity,[8],2.42%
CCCc1nc2c(C)cc(-c3nc4ccccc4n3C)cc2n1Cc1ccc(-c2ccccc2C(=O)O)cc1,Potency,[1],8.71 µM (active)
same,Potency,[2],inactive
same,Potency,[3],inactive
O=C1[C@H](Cc2ccc(O)cc2)N2C(=O)CCN(C(=O)NCc3ccccc3)[C@H]2CN1Cc1cccc2ccccc12,Potency,[2],3.72 µM (active)
same,Potency,[3],3.72 µM (active)
COc1ccc2c3n(c(=NC(=O)c4cccnc4)nc2c1OC)CCN3,Potency,[2],0.166 µM (active)
same,Potency,[3],0.186 µM (active)
O=C(O)CCc1ccc(NCc2cccc(Oc3ccccc3)c2)cc1,Potency,Papain (Carica papaya),inactive
same,Potency,[2],inactive
same,Potency,[3],inactive
CC(C)(C)OC(=O)CN(Cc1ccc(Cl)cc1)Cc1ccc([N+](=O)[O-])s1,Potency,[2],inactive
CC(C)(N)C(=O)N[C@H](COCc1ccccc1)C(=O)N1CCC2(CC1)CN(S(C)(=O)=O)c1ccccc12,Potency,[1],inactive
same,Potency,[2],16.3 µM (active) and 26.3 µM (active)
same,Potency,[3],14.5 µM (active) and 14.8 µM (active)
Cc1c(C)c2c(c(C)c1O)CCC(C)(COc1ccc(CC3SC(=O)NC3=O)cc1)O2 (configuration not stated),Potency,[1],6.92 µM (active)
Cc1cc2c(F)c(Oc3ncnn4cc(OC[C@@H](C)O)c(C)c34)ccc2[nH]1,Potency,[2],2.63 µM (active)
CC(C)C[C@H](NC(=O)[C@@H](O)[C@H](N)Cc1ccccc1)C(=O)O,Potency,Papain (Carica papaya),inactive
same,Potency,[2],inactive
same,Potency,[3],inactive
Cc1cc2c(C(C)C)c(O)c(O)c(C=O)c2c(O)c1-c1c(C)cc2c(C(C)C)c(O)c(O)c(C=O)c2c1O,Potency,Papain (Carica papaya),12.6 µM (active)
same,Potency,[2],10.5 µM (active)
same,Potency,[3],9.34 µM (active)
Cc1cccc(-c2[nH]c(C(C)(C)C)nc2-c2ccc3nccnc3c2)n1,Potency,Papain (Carica papaya),inactive
same,Potency,[2],13.2 µM (active) and 5.8 µM (active)
same,Potency,[3],11.8 µM (active) and 6.51 µM (active)
O=C(Nc1ccc(F)c(C(F)(F)F)c1)Nc1nnc(-c2ccncc2)s1,Potency,[2],inactive
O=C(Nc1nc2ccccc2n1CCN1CCOCC1)c1cccc([N+](=O)[O-])c1,Potency,Papain (Carica papaya),inactive
same,Potency,[2],inactive
same,Potency,[3],inactive
O=C(NOC[C@H](O)CO)c1ccc(F)c(F)c1Nc1ccc(I)cc1F,Potency,[1],16.9 µM (active)
same,Potency,[2],inactive
same,Potency,[3],inactive
Cn1cc(-c2ccc3nnc(C(F)(F)c4ccc5ncccc5c4)n3n2)cn1,Potency,[1],3.01 µM (active)
CN(C)c1ccc(Nc2nc(N)n(C(=O)c3c(F)cccc3F)n2)cc1,Potency,[2],1.48 µM (active)
same,Potency,[3],0.833 µM (active)
Cc1ccnc(NS(=O)(=O)c2ccc(NC(=O)Nc3ccc(S(=O)(=O)Nc4nccc(C)n4)cc3)cc2)n1,Potency,[2],inactive
same,Potency,[3],inactive
OCCC#Cc1nc(-c2ccc(F)cc2)c(-c2ccncc2)n1CCCc1ccccc1,Potency,[2],16.4 µM (active) and 11.8 µM (active)
same,Potency,[3],18.4 µM (active) and 9.34 µM (active)
COc1cc(F)c(F)c(Nc2ccc(I)cc2F)c1NS(=O)(=O)C1(C[C@H](O)CO)CC1,Potency,[2],18.3 µM (active) and 20.9 µM (active)
same,Potency,[3],25.8 µM (active) and 20.9 µM (active)
CCOC(=O)N1CCC(=C2c3ccc(Cl)cc3CCc3cccnc32)CC1,Potency,Papain (Carica papaya),inactive
same,Potency,[9],inactive
same,outcome,[10],inactive
O=C(C1CC1)N1CC[C@@H](Cn2c(-c3ccc(-c4ccc5occc5c4)cc3)nc3cnccc32)C1,Potency,[2],18.6 µM (active)
same,Potency,[3],16.6 µM (active)
O=C(c1cc(Cc2n[nH]c(=O)c3ccccc23)ccc1F)N1CCN(C(=O)C2CC2)CC1,Potency,[2],6.61 µM (active)
same,Potency,[3],3.72 µM (active)
CN(C)c1ccc(C2Nc3ccc4ccccc4c3C3=C2C(=O)CC(C)(C)C3)cc1Br (configuration not stated),Potency,[2],inactive
same,Potency,[3],inactive
Cc1c(CCOc2ccc(C(=O)O)cc2)c2cc(Cl)ccc2n1C(c1ccccc1)c1ccccc1,Potency,[2],inactive
same,Potency,[3],inactive
Cc1csc(NC(=O)c2sc3nc4c(c(C(F)(F)F)c3c2N)CCC4)n1,Potency,[3],inactive
CCn1c(-c2nonc2N)nc2cnc(Oc3cccc(NC(=O)c4ccc(OCCN5CCOCC5)cc4)c3)cc21,Potency,[2],3.26 µM (active) and 662 nM (active)
same,Potency,[3],326 nM (active) and 417 nM (active)
CNC(=O)c1ccc(N2C(=S)N(c3ccc(C#N)c(C(F)(F)F)c3)C(=O)C2(C)C)cc1F,Potency,[2],inactive
same,Potency,[3],inactive
